Experimental findings from a collection of fitness landscapes (doi:10.1016/j.celrep.2020.107928) are described below.

Over roughly 81,000 sequences, “one-hybrid fitness for binding parS DNA” has its median near -0.17; the highest 2% begin near 0.51. Many of the other results were omitted from the sample, so the highest values are more common in it than they were.

Sequences and labels used below:
B1: Caulobacter ParB omega fusion; a variant is named by its letters at X, in order, B8GW30 (parent)
chain: MESVVVGEPGMSEGRRGLGRGLSALLGEVDAAPAQAPGEQLGGSREAPIEILQRNPDQPRRTFREEDLEDLSNSIREKGVLQPILVRPSPDTAGEYQIVAGERAWRAAQRAGLKTVPIMVRELDDLAVLEIGIIENVQRADLNVLEEALSYKVLMEKFERTQENIAQTIGKSXSHVANXMRLLXLPDEVQSYLVSGELTAXHARAIAAAADPVALAKQIIEGGLSVRETEALARKAPNLSAGKSKGGRPPRVKDTDTQALESDLSSVLGLDVSIDHRGSTGTLTITYATLEQLDDLCNRLTRGI

Variants of B1 are the subject of this test. Kind of test: one-hybrid fitness for binding parS DNA (scaled: cognate 1, non-cognate 0); higher = stronger binding. The note with it: with parS DNA site. In short, it runs like this:
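On M9-minus-histidine containing 0.1 mM IPTG and 5 mM 3-AT, E. coli USO cells with a HIS3 reporter, site 19 bp from the promoter, grew 48 hours at 37°C to select Caulobacter ParB libraries randomised at four specificity codons. Plasmids from before and after were Illumina-sequenced, with three replicate libraries pooled and variants under 10 reads left out. Fitness is the log change in variant-to-wild-type read ratio, rescaled against cognate and non-cognate.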
As to PNWL, the “one-hybrid fitness for binding parS DNA” value is no more than 0.2.

As for PCED, the “one-hybrid fitness for binding parS DNA” value was no more than 0.2.

As for HNST, the “one-hybrid fitness for binding parS DNA” value was no more than 0.2.

As to SHDR, the “one-hybrid fitness for binding parS DNA” value is no more than 0.2.

For the variant PGRS, the “one-hybrid fitness for binding parS DNA” value was no more than 0.2.

Take GDYR: the “one-hybrid fitness for binding parS DNA” value is no more than 0.2.

For the variant GWST, the “one-hybrid fitness for binding parS DNA” value was no more than 0.2.

For the variant QTYA, the “one-hybrid fitness for binding parS DNA” value was no more than 0.2.

Turning to NGRC, the “one-hybrid fitness for binding parS DNA” value was no more than 0.2.

As for RWDK, the “one-hybrid fitness for binding parS DNA” value was no more than 0.2.

Regarding RWQM, the “one-hybrid fitness for binding parS DNA” value was no more than 0.2.

As to RWWR, the “one-hybrid fitness for binding parS DNA” value was no more than 0.2.

With RWCR, the “one-hybrid fitness for binding parS DNA” value is no more than 0.2.

Regarding RWDF, the “one-hybrid fitness for binding parS DNA” value was no more than 0.2.

Take RWWG: the “one-hybrid fitness for binding parS DNA” value is 0.641.

RWDG: the “one-hybrid fitness for binding parS DNA” value came to 0.616.

With RWQK, the “one-hybrid fitness for binding parS DNA” value is no more than 0.2.

For RWCM, the “one-hybrid fitness for binding parS DNA” value is no more than 0.2.

In the case of RWWY, the “one-hybrid fitness for binding parS DNA” value was no more than 0.2.

Consider RWQG, for which the “one-hybrid fitness for binding parS DNA” value worked out at 0.741.

As for RWCG, the “one-hybrid fitness for binding parS DNA” value was found to be 0.688.

Regarding QCIG, the “one-hybrid fitness for binding parS DNA” value is no more than 0.2.

With ILHY, the “one-hybrid fitness for binding parS DNA” value is no more than 0.2.

Regarding PETC, the “one-hybrid fitness for binding parS DNA” value was no more than 0.2.

On to RDAC, for which the “one-hybrid fitness for binding parS DNA” value is no more than 0.2.

Regarding CSPC, the “one-hybrid fitness for binding parS DNA” value is no more than 0.2.

On to WCDG, for which the “one-hybrid fitness for binding parS DNA” value is no more than 0.2.

Consider TEMT, for which the “one-hybrid fitness for binding parS DNA” value was no more than 0.2.

In the case of QRMV, the “one-hybrid fitness for binding parS DNA” value was no more than 0.2.

Consider PGQN, for which the “one-hybrid fitness for binding parS DNA” value was no more than 0.2.

As to RFNK, the “one-hybrid fitness for binding parS DNA” value was 0.203.

For the variant YQGC, the “one-hybrid fitness for binding parS DNA” value is no more than 0.2.

Turning to RRKQ, the “one-hybrid fitness for binding parS DNA” value is no more than 0.2.

On to RRVC, for which the “one-hybrid fitness for binding parS DNA” value is 0.673.

Regarding RRKR, the “one-hybrid fitness for binding parS DNA” value is no more than 0.2.

As to RRKC, the “one-hybrid fitness for binding parS DNA” value was 0.649.

Take PLTK: the “one-hybrid fitness for binding parS DNA” value was no more than 0.2.

With INSY, the “one-hybrid fitness for binding parS DNA” value is no more than 0.2.

On to ENFG, for which the “one-hybrid fitness for binding parS DNA” value is no more than 0.2.

For the variant RTRD, the “one-hybrid fitness for binding parS DNA” value was no more than 0.2.

For RTWN, the “one-hybrid fitness for binding parS DNA” value was found to be 0.461.

Consider RTYT, for which the “one-hybrid fitness for binding parS DNA” value turned out to be 0.952.

As to RTQT, the “one-hybrid fitness for binding parS DNA” value was determined as 0.925.

For the variant RTQM, the “one-hybrid fitness for binding parS DNA” value was found to be 0.352.

For RTRT, the “one-hybrid fitness for binding parS DNA” value turned out to be 0.747.

Take RTWH: the “one-hybrid fitness for binding parS DNA” value came to 0.254.

On to RTYK, for which the “one-hybrid fitness for binding parS DNA” value was no more than 0.2.

In the case of RTRK, the “one-hybrid fitness for binding parS DNA” value was no more than 0.2.

Consider RTYR, for which the “one-hybrid fitness for binding parS DNA” value was no more than 0.2.

As for RTWT, the “one-hybrid fitness for binding parS DNA” value amounted to 0.916.

On to RTQQ, for which the “one-hybrid fitness for binding parS DNA” value was no more than 0.2.

In the case of RGTV, the “one-hybrid fitness for binding parS DNA” value is no more than 0.2.

For KKRF, the “one-hybrid fitness for binding parS DNA” value is no more than 0.2.

With SRPQ, the “one-hybrid fitness for binding parS DNA” value was no more than 0.2.

Regarding ITEL, the “one-hybrid fitness for binding parS DNA” value was no more than 0.2.

With RTGP, the “one-hybrid fitness for binding parS DNA” value is no more than 0.2.

Take RTSF: the “one-hybrid fitness for binding parS DNA” value turned out to be 0.246.

Turning to RTGT, the “one-hybrid fitness for binding parS DNA” value turned out to be 0.912.

Take RTST: the “one-hybrid fitness for binding parS DNA” value worked out at 0.91.

As for RTGR, the “one-hybrid fitness for binding parS DNA” value is no more than 0.2.

On to RTSK, for which the “one-hybrid fitness for binding parS DNA” value was no more than 0.2.

For TRWL, the “one-hybrid fitness for binding parS DNA” value was no more than 0.2.

In the case of HSDW, the “one-hybrid fitness for binding parS DNA” value was no more than 0.2.

For HVPD, the “one-hybrid fitness for binding parS DNA” value is no more than 0.2.

As to GQVR, the “one-hybrid fitness for binding parS DNA” value was no more than 0.2.

Consider FGAG, for which the “one-hybrid fitness for binding parS DNA” value is no more than 0.2.

In the case of NLVS, the “one-hybrid fitness for binding parS DNA” value was no more than 0.2.

As for RHVK, the “one-hybrid fitness for binding parS DNA” value was no more than 0.2.

Consider RHVT, for which the “one-hybrid fitness for binding parS DNA” value was 0.637.

Consider RHKF, for which the “one-hybrid fitness for binding parS DNA” value stood at 0.255.

RHKK: the “one-hybrid fitness for binding parS DNA” value was no more than 0.2.

As to RHVM, the “one-hybrid fitness for binding parS DNA” value is no more than 0.2.

For RHKT, the “one-hybrid fitness for binding parS DNA” value amounted to 0.745.

TMRL: the “one-hybrid fitness for binding parS DNA” value was no more than 0.2.

Consider CWHG, for which the “one-hybrid fitness for binding parS DNA” value worked out at 0.244.

In the case of MPLG, the “one-hybrid fitness for binding parS DNA” value is no more than 0.2.

For YPFR, the “one-hybrid fitness for binding parS DNA” value is no more than 0.2.

In the case of RTKR, the “one-hybrid fitness for binding parS DNA” value was no more than 0.2.

Turning to RTKN, the “one-hybrid fitness for binding parS DNA” value stood at 0.441.

In the case of RTKG, the “one-hybrid fitness for binding parS DNA” value is 0.872.

Turning to RTVG, the “one-hybrid fitness for binding parS DNA” value is 0.979.

Turning to RTVH, the “one-hybrid fitness for binding parS DNA” value was no more than 0.2.

For the variant RTVD, the “one-hybrid fitness for binding parS DNA” value is no more than 0.2.

On to KCHG, for which the “one-hybrid fitness for binding parS DNA” value is no more than 0.2.

On to GQFL, for which the “one-hybrid fitness for binding parS DNA” value is no more than 0.2.

For PQKC, the “one-hybrid fitness for binding parS DNA” value is no more than 0.2.

In the case of NWQS, the “one-hybrid fitness for binding parS DNA” value was no more than 0.2.

In the case of RRFH, the “one-hybrid fitness for binding parS DNA” value was no more than 0.2.

RRAD: the “one-hybrid fitness for binding parS DNA” value is no more than 0.2.

For RCAN, the “one-hybrid fitness for binding parS DNA” value stood at 0.477.

Turning to RRFN, the “one-hybrid fitness for binding parS DNA” value was 0.314.

For RRAS, the “one-hybrid fitness for binding parS DNA” value was 0.652.

For RRAN, the “one-hybrid fitness for binding parS DNA” value came to 0.583.

With RRFP, the “one-hybrid fitness for binding parS DNA” value was no more than 0.2.

RRAH: the “one-hybrid fitness for binding parS DNA” value was no more than 0.2.

For RRFS, the “one-hybrid fitness for binding parS DNA” value was found to be 0.743.

For MEPC, the “one-hybrid fitness for binding parS DNA” value was no more than 0.2.

Consider GRGV, for which the “one-hybrid fitness for binding parS DNA” value is no more than 0.2.

As to MVCR, the “one-hybrid fitness for binding parS DNA” value was no more than 0.2.
